Among the data in paper PMC7862700, “An all-to-all approach to the identification of sequence-specific readers for epigenetic DNA modifications on cytosine” are binding signal values, retold here.

What all share (experiment): DAPPL (digital affinity profiling via proximity ligation, sequencing); 10 mM Tris-HCl pH 7.5, 50 mM NaCl, 1 mM DTT, 4% glycerol, room temperature, 30 min; GST-TFs on glutathione beads, 16-mer random dsDNA library, 0.1% formaldehyde crosslink after washing; high values mean tight binding
The target of one assay is T1, FLI1 (Homo sapiens, UniProt Q01543 1-452).
T1 sequence: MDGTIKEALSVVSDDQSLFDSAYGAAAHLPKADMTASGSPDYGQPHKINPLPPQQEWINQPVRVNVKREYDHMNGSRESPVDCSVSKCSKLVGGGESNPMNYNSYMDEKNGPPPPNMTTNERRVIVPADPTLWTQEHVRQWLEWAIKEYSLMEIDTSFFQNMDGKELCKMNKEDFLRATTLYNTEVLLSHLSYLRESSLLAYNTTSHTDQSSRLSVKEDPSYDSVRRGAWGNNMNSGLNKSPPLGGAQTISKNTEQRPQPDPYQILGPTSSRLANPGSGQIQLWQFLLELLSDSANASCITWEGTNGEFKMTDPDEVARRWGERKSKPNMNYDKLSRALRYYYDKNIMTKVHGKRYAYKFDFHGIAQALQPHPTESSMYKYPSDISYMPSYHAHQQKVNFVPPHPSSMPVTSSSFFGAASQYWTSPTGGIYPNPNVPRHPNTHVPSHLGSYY
The conditions noted are these: protein: recombinant; tags: N-terminal GST; dsDNA, one strand shown. The gist of the method:
(§1)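 Pools of DNA-barcoded human transcription factors, expressed in yeast as GST fusions on glutathione beads and combined with a tag-only sample, were incubated with 200 nmole of a 16-mer random double-stranded DNA library. Incubation took 30 min at room temperature in Tris/NaCl/DTT/glycerol buffer and was followed by washing, 0.1% formaldehyde crosslinking, proximity ligation (BsaI/T4 ligase, 1 h, 37 °C), PCR amplification and sequencing on an Illumina NextSeq500. Binding signal is the ratio of a hexamer's read frequency for a factor to its frequency for the tag-only sample.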

A further assay has as its target T2, ELK1 (Homo sapiens, UniProt P19419 1-428).
T2 sequence: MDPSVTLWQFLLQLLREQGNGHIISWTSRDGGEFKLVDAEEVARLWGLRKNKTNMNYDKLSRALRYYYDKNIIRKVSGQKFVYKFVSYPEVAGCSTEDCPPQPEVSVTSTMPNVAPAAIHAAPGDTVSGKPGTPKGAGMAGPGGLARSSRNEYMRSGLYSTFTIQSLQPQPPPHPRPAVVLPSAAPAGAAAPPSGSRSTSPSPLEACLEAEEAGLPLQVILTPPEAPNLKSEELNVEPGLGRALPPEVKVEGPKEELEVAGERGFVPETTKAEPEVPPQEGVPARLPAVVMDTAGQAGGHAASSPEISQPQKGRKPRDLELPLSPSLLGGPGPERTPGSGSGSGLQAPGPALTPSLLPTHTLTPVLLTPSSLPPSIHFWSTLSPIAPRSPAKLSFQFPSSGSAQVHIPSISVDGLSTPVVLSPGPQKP
The conditions noted are these: protein: recombinant; tags: N-terminal GST; dsDNA, one strand shown. An outline of the steps: as §1

A further assay concerns the target T3, GABPA (Homo sapiens, UniProt Q06546 1-454).
T3 sequence: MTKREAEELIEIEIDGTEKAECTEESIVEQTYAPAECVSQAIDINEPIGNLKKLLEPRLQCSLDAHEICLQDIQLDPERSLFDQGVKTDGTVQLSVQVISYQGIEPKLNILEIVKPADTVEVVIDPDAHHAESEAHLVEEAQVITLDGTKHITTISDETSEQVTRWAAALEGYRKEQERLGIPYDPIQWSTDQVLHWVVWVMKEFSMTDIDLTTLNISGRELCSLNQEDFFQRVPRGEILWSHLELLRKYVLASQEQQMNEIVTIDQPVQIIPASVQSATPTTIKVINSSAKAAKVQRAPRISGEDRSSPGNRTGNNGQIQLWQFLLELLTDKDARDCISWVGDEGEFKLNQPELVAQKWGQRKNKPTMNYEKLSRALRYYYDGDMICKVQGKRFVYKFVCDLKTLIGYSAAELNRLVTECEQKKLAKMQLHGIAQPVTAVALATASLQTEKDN
Conditions: protein: recombinant; tags: N-terminal GST; dsDNA, one strand shown. An outline of the steps: as §1

The next assay concerns the target T4, ERG (Homo sapiens, UniProt P11308 1-479).
T4 sequence: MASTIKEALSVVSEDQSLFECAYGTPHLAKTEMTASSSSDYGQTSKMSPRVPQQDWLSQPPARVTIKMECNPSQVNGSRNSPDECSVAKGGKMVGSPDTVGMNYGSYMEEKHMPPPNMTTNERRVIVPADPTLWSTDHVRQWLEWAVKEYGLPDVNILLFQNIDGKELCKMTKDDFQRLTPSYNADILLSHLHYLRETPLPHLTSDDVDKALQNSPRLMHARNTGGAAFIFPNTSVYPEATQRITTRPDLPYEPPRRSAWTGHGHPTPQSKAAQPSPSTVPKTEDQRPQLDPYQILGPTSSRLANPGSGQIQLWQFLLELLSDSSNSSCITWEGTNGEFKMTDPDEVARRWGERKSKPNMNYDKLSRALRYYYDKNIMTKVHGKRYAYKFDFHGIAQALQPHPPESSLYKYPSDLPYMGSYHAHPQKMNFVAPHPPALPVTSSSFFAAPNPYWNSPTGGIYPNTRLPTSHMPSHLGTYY
Conditions: protein: recombinant; tags: N-terminal GST; dsDNA, one strand shown. The gist of the method: as §1

The next assay has as its target ELF1 (Homo sapiens, UniProt P32519 1-619). The conditions noted are these: protein: recombinant; tags: N-terminal GST; dsDNA, one strand shown. An outline of the steps:
as §1

The target of another assay is T5, EHF (Homo sapiens, UniProt Q9NZC4 1-300).
T5 sequence: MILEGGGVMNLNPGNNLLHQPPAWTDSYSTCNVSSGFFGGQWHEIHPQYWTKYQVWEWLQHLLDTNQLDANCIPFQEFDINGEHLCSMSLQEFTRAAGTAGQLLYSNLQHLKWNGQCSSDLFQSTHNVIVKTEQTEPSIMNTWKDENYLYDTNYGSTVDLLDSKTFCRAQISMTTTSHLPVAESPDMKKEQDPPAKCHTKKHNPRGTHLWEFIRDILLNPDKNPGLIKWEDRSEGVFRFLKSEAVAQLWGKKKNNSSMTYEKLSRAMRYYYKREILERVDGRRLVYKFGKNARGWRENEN
The conditions noted are these: protein: recombinant; tags: N-terminal GST; dsDNA, one strand shown. An outline of the steps: as §1

Another assay addresses SPI1 (Homo sapiens, UniProt P17947 1-270). Conditions: protein: recombinant; tags: N-terminal GST; dsDNA, one strand shown. The gist of the method:
as §1

The target in the next assay is SPIB (Homo sapiens, UniProt Q01892 1-262). Conditions: protein: recombinant; tags: N-terminal GST; dsDNA, one strand shown. An outline of the steps:
as §1

Another assay deals with T6, ELK3 (Homo sapiens, UniProt P41970 1-407).
T6 sequence: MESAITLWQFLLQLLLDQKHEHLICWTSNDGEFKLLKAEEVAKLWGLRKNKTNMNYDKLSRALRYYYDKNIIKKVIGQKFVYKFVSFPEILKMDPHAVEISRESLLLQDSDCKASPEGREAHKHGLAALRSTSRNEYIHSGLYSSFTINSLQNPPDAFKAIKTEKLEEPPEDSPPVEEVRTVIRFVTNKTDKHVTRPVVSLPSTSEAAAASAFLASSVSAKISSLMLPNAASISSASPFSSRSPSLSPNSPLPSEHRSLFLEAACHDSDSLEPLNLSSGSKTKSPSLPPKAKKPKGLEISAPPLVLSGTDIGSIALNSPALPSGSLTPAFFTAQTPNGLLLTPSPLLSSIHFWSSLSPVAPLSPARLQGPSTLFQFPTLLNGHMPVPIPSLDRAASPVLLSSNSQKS
Conditions: protein: recombinant; tags: N-terminal GST; dsDNA, one strand shown. The gist of the method: as §1

Another assay concerns the target T7, FEV (Homo sapiens, UniProt Q99581 1-238).
T7 sequence: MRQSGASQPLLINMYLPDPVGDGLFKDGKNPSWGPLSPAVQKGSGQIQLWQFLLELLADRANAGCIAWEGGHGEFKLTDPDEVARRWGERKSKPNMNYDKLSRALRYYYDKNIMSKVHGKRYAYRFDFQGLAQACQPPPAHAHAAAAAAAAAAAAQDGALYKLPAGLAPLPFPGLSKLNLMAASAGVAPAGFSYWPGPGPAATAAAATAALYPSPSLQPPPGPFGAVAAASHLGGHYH
Conditions: protein: recombinant; tags: N-terminal GST; dsDNA, one strand shown. An outline of the steps: as §1

In the next assay the target is ETV5 (Homo sapiens, UniProt P41161 1-510). Conditions: protein: recombinant; tags: N-terminal GST; dsDNA, one strand shown. An outline of the steps: as §1
Chain of ETV5 (P41161 whole entry): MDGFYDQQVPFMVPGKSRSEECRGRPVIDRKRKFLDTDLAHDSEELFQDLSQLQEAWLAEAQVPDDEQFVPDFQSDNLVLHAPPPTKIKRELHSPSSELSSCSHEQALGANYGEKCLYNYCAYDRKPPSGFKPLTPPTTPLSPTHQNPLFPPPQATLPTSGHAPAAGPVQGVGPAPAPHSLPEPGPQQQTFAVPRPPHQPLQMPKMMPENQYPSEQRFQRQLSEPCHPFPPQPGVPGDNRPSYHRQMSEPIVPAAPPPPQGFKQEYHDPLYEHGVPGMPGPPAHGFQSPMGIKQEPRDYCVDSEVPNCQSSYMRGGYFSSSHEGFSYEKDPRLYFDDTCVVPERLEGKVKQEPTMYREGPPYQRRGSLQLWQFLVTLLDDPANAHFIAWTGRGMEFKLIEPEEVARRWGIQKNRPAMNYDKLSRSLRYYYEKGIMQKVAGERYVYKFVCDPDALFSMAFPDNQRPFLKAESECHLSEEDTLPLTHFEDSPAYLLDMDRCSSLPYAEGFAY
For the next assay, the target named is HSF1 (Homo sapiens, UniProt Q00613 1-529). The conditions noted are these: protein: recombinant; tags: N-terminal GST; chain copies: 3; dsDNA, one strand shown. The gist of the method:
as §1

The next assay deals with T8, SPIC (Homo sapiens, UniProt Q8N5J4 1-248).
T8 sequence: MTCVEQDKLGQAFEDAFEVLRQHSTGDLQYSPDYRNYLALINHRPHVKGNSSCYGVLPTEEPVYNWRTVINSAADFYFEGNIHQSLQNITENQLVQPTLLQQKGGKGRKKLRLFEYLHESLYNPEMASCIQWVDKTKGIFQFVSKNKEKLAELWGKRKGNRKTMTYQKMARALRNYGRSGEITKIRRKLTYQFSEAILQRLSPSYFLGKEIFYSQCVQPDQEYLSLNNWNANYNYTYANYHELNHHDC
The conditions noted are these: protein: recombinant; tags: N-terminal GST; dsDNA, one strand shown. The gist of the method:
as §1

Another assay concerns the target ELF4 (Homo sapiens, UniProt Q99607 1-663). Conditions: protein: recombinant; tags: N-terminal GST; dsDNA, one strand shown. An outline of the steps:
as §1

The next assay has as its target T9, ELK4 (Homo sapiens, UniProt P28324-2 1-405).
T9 sequence: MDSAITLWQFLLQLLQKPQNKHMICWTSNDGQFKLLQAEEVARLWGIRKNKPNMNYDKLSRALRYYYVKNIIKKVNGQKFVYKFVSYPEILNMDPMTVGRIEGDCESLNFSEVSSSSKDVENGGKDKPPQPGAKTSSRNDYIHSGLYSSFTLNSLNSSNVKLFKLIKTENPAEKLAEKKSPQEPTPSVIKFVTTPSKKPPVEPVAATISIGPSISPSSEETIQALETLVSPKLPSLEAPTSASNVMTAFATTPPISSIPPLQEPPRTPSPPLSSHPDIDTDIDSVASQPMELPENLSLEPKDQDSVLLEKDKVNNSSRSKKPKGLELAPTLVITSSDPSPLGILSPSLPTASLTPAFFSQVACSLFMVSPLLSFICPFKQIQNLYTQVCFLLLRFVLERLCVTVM
Conditions: protein: recombinant; tags: N-terminal GST; dsDNA, one strand shown. The gist of the method:
as §1

The target in the next assay is T10, ETV2 (Homo sapiens, UniProt O00321 1-342).
T10 sequence: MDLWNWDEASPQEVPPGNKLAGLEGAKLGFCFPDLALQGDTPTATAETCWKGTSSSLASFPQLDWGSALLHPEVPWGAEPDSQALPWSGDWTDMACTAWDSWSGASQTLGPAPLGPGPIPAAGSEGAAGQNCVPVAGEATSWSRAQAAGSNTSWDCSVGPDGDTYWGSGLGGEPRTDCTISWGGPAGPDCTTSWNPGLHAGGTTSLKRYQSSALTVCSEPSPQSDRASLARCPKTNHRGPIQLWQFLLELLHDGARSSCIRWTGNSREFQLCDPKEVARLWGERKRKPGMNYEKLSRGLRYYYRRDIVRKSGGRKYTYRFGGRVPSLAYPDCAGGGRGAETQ
The conditions noted are these: protein: recombinant; tags: N-terminal GST; dsDNA, one strand shown. The gist of the method: as §1

The target in a further assay is T11, ELF3 (Homo sapiens, UniProt P78545 1-371).
T11 sequence: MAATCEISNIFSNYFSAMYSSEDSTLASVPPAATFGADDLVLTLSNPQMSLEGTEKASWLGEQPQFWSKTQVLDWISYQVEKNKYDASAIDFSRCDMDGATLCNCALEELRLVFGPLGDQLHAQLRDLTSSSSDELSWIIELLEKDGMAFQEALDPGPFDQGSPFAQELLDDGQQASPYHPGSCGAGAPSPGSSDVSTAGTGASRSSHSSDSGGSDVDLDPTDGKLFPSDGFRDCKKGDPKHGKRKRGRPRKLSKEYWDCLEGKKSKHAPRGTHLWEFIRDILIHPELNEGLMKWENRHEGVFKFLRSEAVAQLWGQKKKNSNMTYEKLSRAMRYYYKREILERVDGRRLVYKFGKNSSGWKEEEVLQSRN
Conditions: protein: recombinant; tags: N-terminal GST; dsDNA, one strand shown. The gist of the method: as §1

The next assay deals with CRX (Homo sapiens, UniProt O43186 1-299). The conditions noted are these: protein: recombinant; tags: N-terminal GST; dsDNA, one strand shown. The gist of the method: as §1
Chain of CRX (O43186 whole entry): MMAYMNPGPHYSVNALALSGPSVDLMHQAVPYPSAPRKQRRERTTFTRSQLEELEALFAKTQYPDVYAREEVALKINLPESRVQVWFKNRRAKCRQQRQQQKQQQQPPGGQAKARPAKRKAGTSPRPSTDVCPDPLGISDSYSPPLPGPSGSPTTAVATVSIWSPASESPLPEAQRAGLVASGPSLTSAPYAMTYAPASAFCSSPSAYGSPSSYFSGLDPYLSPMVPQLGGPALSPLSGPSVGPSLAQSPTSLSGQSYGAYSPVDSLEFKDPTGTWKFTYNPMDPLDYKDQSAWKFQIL
The target of the next assay is ETV1 (Homo sapiens, UniProt P50549 1-477). The conditions noted are these: protein: recombinant; tags: N-terminal GST; dsDNA, one strand shown. An outline of the steps: as §1
Chain of ETV1 (P50549 whole entry): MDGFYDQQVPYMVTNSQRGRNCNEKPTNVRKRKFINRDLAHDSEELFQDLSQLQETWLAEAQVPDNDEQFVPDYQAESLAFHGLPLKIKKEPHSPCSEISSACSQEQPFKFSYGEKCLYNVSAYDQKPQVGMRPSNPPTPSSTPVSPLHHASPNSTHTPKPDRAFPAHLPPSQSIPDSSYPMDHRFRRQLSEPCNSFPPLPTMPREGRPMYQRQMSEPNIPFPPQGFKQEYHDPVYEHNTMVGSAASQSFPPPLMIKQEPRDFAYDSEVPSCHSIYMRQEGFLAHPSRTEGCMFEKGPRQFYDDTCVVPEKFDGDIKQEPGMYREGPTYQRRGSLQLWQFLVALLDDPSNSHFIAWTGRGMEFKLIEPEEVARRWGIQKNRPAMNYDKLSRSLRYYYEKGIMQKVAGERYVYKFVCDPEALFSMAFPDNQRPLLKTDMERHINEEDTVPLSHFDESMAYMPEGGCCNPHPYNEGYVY

Chain of ELF4 (Q99607 whole entry): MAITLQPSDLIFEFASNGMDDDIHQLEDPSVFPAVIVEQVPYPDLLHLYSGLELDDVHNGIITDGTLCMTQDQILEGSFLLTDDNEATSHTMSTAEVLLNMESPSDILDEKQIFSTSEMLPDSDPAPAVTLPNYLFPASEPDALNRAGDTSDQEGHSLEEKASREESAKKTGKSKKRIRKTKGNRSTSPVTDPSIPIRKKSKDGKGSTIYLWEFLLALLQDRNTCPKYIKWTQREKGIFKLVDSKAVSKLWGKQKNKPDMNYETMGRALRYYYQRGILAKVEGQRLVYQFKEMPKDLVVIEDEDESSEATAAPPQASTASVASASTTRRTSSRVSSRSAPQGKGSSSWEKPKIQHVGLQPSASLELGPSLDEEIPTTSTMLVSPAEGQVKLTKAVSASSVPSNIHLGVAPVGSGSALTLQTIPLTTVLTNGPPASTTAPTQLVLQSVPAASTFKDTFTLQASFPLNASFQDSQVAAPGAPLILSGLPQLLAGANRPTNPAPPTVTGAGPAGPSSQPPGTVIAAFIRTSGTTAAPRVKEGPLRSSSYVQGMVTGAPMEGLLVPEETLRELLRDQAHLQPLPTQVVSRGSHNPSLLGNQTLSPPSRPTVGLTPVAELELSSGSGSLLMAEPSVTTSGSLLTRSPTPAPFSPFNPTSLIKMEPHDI
Chain of HSF1 (Q00613 whole entry): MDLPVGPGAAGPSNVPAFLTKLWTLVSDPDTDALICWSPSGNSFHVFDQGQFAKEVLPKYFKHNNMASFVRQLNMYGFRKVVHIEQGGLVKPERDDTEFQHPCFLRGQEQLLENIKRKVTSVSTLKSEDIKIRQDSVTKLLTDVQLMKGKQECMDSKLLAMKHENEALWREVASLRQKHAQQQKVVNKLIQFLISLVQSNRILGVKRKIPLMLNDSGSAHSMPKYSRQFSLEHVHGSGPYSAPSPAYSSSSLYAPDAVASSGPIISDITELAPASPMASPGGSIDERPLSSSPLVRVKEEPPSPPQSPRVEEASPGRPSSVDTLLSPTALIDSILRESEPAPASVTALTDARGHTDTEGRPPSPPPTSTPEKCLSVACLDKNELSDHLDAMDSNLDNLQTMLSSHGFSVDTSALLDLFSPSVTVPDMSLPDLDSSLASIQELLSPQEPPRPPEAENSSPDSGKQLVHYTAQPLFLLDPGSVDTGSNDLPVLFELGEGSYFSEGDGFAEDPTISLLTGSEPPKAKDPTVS
Chain of ELF1 (P32519 whole entry): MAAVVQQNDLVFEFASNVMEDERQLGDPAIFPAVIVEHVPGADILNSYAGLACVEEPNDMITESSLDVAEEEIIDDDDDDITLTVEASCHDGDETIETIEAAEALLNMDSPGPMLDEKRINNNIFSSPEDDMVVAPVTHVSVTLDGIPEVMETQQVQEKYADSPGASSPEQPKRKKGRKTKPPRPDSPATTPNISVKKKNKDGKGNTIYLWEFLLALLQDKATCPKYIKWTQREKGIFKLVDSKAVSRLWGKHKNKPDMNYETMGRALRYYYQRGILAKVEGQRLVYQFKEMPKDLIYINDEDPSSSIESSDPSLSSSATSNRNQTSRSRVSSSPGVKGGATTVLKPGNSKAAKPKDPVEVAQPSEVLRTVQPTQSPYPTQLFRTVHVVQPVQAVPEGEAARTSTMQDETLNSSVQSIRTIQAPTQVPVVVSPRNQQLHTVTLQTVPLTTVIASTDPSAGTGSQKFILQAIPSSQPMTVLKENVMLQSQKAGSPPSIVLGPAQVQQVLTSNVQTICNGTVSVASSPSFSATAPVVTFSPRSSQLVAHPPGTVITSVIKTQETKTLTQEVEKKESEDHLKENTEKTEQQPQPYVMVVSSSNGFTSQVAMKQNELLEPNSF
Chain of SPIB (Q01892 whole entry): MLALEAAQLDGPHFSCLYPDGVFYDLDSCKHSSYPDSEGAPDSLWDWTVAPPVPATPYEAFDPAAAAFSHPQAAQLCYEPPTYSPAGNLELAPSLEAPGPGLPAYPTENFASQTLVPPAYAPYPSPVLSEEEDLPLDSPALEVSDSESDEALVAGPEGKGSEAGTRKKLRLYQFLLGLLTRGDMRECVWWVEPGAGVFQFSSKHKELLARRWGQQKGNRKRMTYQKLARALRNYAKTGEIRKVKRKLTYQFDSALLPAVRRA

As to CATTAT, the binding signal was 1.19 fold enrichment (6-mer frequency, TF over GST control) with FLI1; 1.13 fold enrichment (6-mer frequency, TF over GST control) with ELK1; 1.06 fold enrichment (6-mer frequency, TF over GST control) with GABPA; 1.15 fold enrichment (6-mer frequency, TF over GST control) with ERG; 1.16 fold enrichment (6-mer frequency, TF over GST control) in the assay with ELF1; 1.18 fold enrichment (6-mer frequency, TF over GST control) with EHF. In addition, the binding signal with SPI1 was 1.11 fold enrichment (6-mer frequency, TF over GST control); with SPIB, 1.18 fold enrichment (6-mer frequency, TF over GST control); with ELK3, 1.13 fold enrichment (6-mer frequency, TF over GST control); with FEV it was 1.18 fold enrichment (6-mer frequency, TF over GST control); with ETV5, 1.09 fold enrichment (6-mer frequency, TF over GST control); with HSF1, 1.26 fold enrichment (6-mer frequency, TF over GST control). The binding signal in the assay with SPIC was 1.25 fold enrichment (6-mer frequency, TF over GST control); in the assay with ELF4, 1.21 fold enrichment (6-mer frequency, TF over GST control); with ELK4, 1.28 fold enrichment (6-mer frequency, TF over GST control); with ETV2 it was 1.05 fold enrichment (6-mer frequency, TF over GST control); in the assay with ELF3, 1.33 fold enrichment (6-mer frequency, TF over GST control); in the assay with CRX it was 1.65 fold enrichment (6-mer frequency, TF over GST control). Besides, the binding signal with ETV1 was 1.32 fold enrichment (6-mer frequency, TF over GST control).
